# From PubChem BioAssay (EPA / NIEHS)
# Inconclusive results are not listed. Active and inactive are the calls of the source. Rule for the calls, unless noted: active = hit-call score of the fitted dose curve at least 0.9, where 1 is the maximum; inactive = score below 0.9.
# Experiments:
# [1] = ATG_NFI_CIS: Attagene CIS-FACTORIAL HepG2 Assay for human Nuclear Factor I (NFI) (AID 2282989); details: HepG2 cis-regulatory reporter, NFI response element transcription; actives raise or lower the signal
# Method in brief: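 Read-out: reporter mRNA via RT-PCR plus capillary electrophoresis with fluorescence detection. Transiently transfected HepG2 (endogenous TF activity on cis promoters), 24 h compound exposure; gain or loss of signal fitted against DMSO.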
# [2] = biological target: Myc proto-oncogene protein (Homo sapiens) (UniProt P01106); experiment: ATG_Myc_CIS: Attagene CIS-FACTORIAL HepG2 Assay for human Myelocytomatosis (Myc) Proto-Oncogene Transcription Factor (AID 2282990); details: HepG2, Attagene cis-reporter transcription factor activity; actives raise or lower the signal
# Chain of Myc proto-oncogene protein (Homo sapiens) (P01106 whole entry, looked up): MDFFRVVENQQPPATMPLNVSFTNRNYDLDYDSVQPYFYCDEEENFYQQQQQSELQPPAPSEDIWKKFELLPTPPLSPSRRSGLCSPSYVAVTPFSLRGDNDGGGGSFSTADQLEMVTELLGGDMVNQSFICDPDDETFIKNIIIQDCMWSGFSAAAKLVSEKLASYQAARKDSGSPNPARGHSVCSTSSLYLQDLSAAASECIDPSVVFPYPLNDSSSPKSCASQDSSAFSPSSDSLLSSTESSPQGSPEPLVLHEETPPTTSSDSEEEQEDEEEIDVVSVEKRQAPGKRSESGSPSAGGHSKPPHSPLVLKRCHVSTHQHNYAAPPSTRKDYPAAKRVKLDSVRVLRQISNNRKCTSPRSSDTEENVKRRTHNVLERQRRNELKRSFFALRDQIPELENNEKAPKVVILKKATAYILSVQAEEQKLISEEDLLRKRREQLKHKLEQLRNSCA
# Method in brief: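 HepG2 cells transiently transfected with multiple cis-promoter-driven reporter transcription units, so endogenous TF activity is read. After 24 h compound exposure, reporter mRNA was quantified by RT-PCR, 6-FAM labelling, HpaI digestion and capillary electrophoresis; bidirectional fit versus DMSO.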
# [3] = ATG_NRF2_ARE_CIS: Attagene CIS-FACTORIAL HepG2 Assay for human Nuclear Factor Erythroid 2 Related Factor 2 (NFR2) response to Antioxidant Response Elements (ARE) (AID 2282992); details: HepG2 Attagene ARE/NRF2 reporter, transcription factor activity; actives raise or lower the signal;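 for AC50: reporter mRNA level measured by RT-PCR and capillary electrophoresis fluorescence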
# Method in brief: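 Readout: reporter mRNA quantified by RT-PCR plus FAM-labelled primer extension, HpaI digestion and capillary electrophoresis, 24 h after dosing transfected HepG2 cells. Gain or loss of signal is fitted bidirectionally against DMSO baseline.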
# [4] = ATG_Oct_MLP_CIS: Attagene CIS-FACTORIAL HepG2 Assay for human Octamer-Binding Transcription Factor (Oct) (AID 2282993); details: HepG2 Attagene cis-factorial Oct reporter, mRNA; actives raise or lower the signal
# Method in brief: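 Read-out: reporter mRNA via RT-PCR plus capillary electrophoresis of 6-FAM-labelled fragments. Transiently transfected HepG2, 24 h exposure, endogenous TF activity on cis elements. Gain or loss of signal fitted relative to DMSO.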
# [5] = biological target: human Peroxisome Proliferator-activated Receptor alpha (PPARa), PPARA (gene 5465) (UniProt Q07869); experiment: ATG_PPARa_TRANS: Attagene TRANS-FACTORIAL HepG2 Assay for human Peroxisome Proliferator-activated Receptor alpha (PPARa) (AID 2283001; active = hit-call score of the fitted dose curve at least 0.9, where 1 is the maximum;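 for AC50: potency for gain of reporter signal over DMSO so agonist or activator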)
# Chain of human Peroxisome Proliferator-activated Receptor alpha (PPARa), PPARA (gene 5465) (Q07869 whole entry, looked up, the tested form may be a part): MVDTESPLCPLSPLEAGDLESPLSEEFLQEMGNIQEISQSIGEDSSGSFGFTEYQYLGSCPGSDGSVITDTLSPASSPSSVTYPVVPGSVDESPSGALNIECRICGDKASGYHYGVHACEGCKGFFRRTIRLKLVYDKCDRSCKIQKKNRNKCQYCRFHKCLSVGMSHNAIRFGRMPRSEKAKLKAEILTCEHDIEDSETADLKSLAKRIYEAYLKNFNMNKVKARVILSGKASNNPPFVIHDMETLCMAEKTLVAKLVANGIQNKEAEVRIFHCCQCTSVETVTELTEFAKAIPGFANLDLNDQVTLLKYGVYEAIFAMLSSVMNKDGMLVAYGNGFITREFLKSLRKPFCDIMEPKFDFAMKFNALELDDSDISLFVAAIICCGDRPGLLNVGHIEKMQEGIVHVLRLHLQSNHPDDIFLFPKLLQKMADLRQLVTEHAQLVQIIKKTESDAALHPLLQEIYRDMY
# Method in brief: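 Exposure: 24 h, transiently transfected HepG2 cells. Endpoint: GAL4-UAS reporter mRNA, RT-PCR with capillary electrophoresis fluorescence. Baseline: DMSO; increases fitted.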
# [6] = biological target: human Retinoic Acid Receptor beta (RARb), RARB (gene 5915) (UniProt P10826); experiment: ATG_RARb_TRANS: Attagene TRANS-FACTORIAL HepG2 Assay for human Retinoic Acid Receptor beta (AID 2283004; active = hit-call score of the fitted dose curve at least 0.9, where 1 is the maximum)
# Chain of human Retinoic Acid Receptor beta (RARb), RARB (gene 5915) (P10826 whole entry, looked up, the tested form may be a part): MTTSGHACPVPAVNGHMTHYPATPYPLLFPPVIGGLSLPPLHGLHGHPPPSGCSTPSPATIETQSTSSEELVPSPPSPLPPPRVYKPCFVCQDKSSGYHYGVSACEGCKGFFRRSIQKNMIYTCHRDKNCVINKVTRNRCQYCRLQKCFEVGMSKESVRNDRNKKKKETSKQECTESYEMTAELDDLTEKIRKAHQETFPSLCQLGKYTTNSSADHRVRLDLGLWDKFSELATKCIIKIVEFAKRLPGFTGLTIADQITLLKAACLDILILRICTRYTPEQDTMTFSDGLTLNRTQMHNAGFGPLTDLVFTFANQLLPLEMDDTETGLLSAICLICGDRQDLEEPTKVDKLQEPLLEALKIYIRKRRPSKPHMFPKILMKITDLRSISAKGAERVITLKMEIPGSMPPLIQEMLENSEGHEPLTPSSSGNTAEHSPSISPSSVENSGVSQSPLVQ
# Method in brief: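 Readout is reporter mRNA induction: RNA reverse-transcribed, PCR-amplified, FAM-labelled, HpaI-cut and resolved by capillary electrophoresis. Transiently transfected HepG2 cells carrying exogenous NR–Gal4 chimeras were dosed for 24 h; activity fitted upward relative to DMSO.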
# [7] = biological target: Nuclear receptor subfamily 1 group I member 2 (Homo sapiens) (UniProt O75469); experiment: ATG_PXR_TRANS: Attagene TRANS-FACTORIAL HepG2 Assay for human Pregnane X Receptor (PXR) (AID 2283008; active = hit-call score of the fitted dose curve at least 0.9, where 1 is the maximum)
# Chain of Nuclear receptor subfamily 1 group I member 2 (Homo sapiens) (O75469 whole entry, looked up, the tested form may be a part): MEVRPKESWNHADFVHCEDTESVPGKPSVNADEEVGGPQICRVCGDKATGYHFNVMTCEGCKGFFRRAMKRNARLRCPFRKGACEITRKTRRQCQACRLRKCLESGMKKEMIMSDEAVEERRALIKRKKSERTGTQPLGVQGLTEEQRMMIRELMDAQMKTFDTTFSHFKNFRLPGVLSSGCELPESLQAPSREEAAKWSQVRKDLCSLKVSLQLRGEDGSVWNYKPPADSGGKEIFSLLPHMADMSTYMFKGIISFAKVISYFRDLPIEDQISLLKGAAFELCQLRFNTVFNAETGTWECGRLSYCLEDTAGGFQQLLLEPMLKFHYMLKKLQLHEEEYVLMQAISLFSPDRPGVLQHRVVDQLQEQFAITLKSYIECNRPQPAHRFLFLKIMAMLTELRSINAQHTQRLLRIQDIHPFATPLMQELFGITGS
# Method in brief: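 Trans-factorial format: exogenous NR-Gal4 fusion activity, not endogenous factor, in transfected human HepG2 liver cells. After 24 h dosing, RNA isolated, reverse-transcribed, amplified and resolved by capillary electrophoresis; induction scored versus DMSO.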
# [8] = biological target: human RAR-related Orphan Receptor beta (RORb), RORB (gene 6096) (UniProt Q92753); experiment: ATG_RORb_TRANS: Attagene TRANS-FACTORIAL HepG2 Assay for human RAR-related Orphan Receptor beta (RORb) (AID 2283010; active = hit-call score of the fitted dose curve at least 0.9, where 1 is the maximum)
# Chain of human RAR-related Orphan Receptor beta (RORb), RORB (gene 6096) (Q92753 whole entry, looked up, the tested form may be a part): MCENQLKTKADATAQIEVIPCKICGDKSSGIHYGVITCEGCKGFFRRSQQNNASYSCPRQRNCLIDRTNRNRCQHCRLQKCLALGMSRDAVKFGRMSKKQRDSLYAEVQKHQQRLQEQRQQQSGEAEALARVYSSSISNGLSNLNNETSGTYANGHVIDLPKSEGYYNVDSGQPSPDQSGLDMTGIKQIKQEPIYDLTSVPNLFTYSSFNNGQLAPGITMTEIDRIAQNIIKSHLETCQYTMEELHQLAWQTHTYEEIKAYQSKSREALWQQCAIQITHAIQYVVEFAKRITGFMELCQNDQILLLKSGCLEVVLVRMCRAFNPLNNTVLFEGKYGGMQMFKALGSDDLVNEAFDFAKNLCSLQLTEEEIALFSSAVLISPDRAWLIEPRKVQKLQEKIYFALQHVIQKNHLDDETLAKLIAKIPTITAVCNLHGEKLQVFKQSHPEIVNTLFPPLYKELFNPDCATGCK
# Method in brief: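 HepG2, transient MRTU transfection (GAL4-UAS reporters, exogenous NR-Gal4 chimeras); 24 h compound exposure; total RNA → RT-PCR → 6-FAM primer extension → HpaI digest → CE fluorescence. Positive direction vs DMSO baseline.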
# [9] = biological target: Cellular tumor antigen p53 (Homo sapiens) (UniProt P04637); experiment: ATG_p53_CIS: Attagene CIS-FACTORIAL HepG2 Assay for human p53 Transcription Factor (AID 2282994); details: HepG2 p53 cis-element reporter, Attagene mRNA; actives raise or lower the signal
# Chain of Cellular tumor antigen p53 (Homo sapiens) (P04637 whole entry, looked up): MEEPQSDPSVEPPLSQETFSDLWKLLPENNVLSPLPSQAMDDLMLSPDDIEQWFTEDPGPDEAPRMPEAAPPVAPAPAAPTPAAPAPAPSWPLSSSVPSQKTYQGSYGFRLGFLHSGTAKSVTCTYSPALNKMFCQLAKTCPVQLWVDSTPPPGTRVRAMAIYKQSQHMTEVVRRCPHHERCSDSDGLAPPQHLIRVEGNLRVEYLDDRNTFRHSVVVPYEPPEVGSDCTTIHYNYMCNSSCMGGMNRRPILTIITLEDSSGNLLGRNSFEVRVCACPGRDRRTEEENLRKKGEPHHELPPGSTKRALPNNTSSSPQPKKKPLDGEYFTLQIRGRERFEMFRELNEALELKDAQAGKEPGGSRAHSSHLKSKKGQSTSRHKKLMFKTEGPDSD
# Method in brief: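 Read-out: reporter mRNA by RT-PCR plus capillary electrophoresis with fluorescence detection. Human HepG2 liver cells carried transfected multi-reporter cis-element constructs, dosed 24 h. Gain or loss of signal fitted bidirectionally against DMSO control.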
# [10] = biological target: human Peroxisome Proliferator-activated Receptor delta (PPARd), PPARD (gene 5467) (UniProt Q03181); experiment: ATG_PPARd_TRANS: Attagene TRANS-FACTORIAL HepG2 Assay for human Peroxisome Proliferator-activated Receptor delta (PPARd) (AID 2283002; active = hit-call score of the fitted dose curve at least 0.9, where 1 is the maximum)
# Chain of human Peroxisome Proliferator-activated Receptor delta (PPARd), PPARD (gene 5467) (Q03181 whole entry, looked up, the tested form may be a part): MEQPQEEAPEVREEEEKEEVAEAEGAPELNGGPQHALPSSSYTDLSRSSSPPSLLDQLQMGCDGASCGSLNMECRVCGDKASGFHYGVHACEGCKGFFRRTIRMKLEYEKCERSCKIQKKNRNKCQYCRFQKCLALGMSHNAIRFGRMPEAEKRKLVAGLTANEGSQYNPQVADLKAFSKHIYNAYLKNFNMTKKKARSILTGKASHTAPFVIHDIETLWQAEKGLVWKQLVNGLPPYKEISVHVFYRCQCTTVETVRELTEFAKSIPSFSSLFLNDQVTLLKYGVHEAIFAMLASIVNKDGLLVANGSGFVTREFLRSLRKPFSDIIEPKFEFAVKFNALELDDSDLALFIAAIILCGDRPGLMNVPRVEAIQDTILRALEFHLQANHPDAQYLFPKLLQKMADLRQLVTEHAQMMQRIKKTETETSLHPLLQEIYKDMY
# Method in brief: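 HepG2 cells transiently transfected with multiplexed GAL4-UAS reporter units and exogenous chimeric NR-Gal4 proteins; 24 h compound exposure. Reporter mRNA measured by RT-PCR, 6-FAM labelling, HpaI digestion and capillary electrophoresis; gain of signal versus DMSO.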
# [11] = biological target: Retinoic acid receptor alpha (Homo sapiens) (UniProt P10276); experiment: ATG_RARa_TRANS: Attagene TRANS-FACTORIAL HepG2 Assay for human Retinoic Acid Receptor alpha (RARa) (AID 2283005; active = hit-call score of the fitted dose curve at least 0.9, where 1 is the maximum)
# Chain of Retinoic acid receptor alpha (Homo sapiens) (P10276 whole entry, looked up, the tested form may be a part): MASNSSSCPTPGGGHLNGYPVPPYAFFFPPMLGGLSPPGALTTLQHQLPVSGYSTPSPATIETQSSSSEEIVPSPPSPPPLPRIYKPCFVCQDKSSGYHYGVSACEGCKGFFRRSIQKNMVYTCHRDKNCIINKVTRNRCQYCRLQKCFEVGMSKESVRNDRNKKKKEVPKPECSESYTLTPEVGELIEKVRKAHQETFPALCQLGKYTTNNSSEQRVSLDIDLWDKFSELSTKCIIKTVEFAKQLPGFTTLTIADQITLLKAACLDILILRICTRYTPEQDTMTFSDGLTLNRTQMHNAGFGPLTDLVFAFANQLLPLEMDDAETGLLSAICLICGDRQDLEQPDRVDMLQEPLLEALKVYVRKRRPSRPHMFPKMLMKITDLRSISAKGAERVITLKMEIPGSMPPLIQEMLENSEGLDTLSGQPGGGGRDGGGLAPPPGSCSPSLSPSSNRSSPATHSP
# Method in brief: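 HepG2 cells transiently transfected with multiple reporter units expressing chimeric RARα-GAL4 fusion, with GAL4-UAS-driven reporters. After 24 h compound exposure, reporter mRNA induction quantified by RT-PCR and capillary electrophoresis with fluorescent labeling; gain-of-signal fitted relative to DMSO control.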
# [12] = biological target: Peroxisome proliferator-activated receptor gamma (Homo sapiens) (UniProt P37231); experiment: ATG_PPARg_TRANS: Attagene TRANS-FACTORIAL HepG2 Assay for human Peroxisome Proliferator-activated Receptor-gamma (PPARg) (AID 2283007; active = hit-call score of the fitted dose curve at least 0.9, where 1 is the maximum)
# Chain of Peroxisome proliferator-activated receptor gamma (Homo sapiens) (P37231 whole entry, looked up): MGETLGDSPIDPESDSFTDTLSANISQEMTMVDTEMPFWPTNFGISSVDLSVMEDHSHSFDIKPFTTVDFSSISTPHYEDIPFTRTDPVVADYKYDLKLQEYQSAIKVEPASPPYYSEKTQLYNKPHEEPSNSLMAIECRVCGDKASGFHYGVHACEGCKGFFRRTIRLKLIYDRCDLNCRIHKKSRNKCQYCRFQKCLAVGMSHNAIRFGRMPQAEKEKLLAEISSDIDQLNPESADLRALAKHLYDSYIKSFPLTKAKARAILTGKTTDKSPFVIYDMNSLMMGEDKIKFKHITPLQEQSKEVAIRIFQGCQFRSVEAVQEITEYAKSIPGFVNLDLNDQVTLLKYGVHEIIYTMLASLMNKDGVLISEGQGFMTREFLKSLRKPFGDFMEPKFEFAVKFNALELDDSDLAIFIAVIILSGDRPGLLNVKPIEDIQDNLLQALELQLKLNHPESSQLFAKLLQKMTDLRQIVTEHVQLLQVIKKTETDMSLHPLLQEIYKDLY
# Method in brief: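 Human hepatoma HepG2, transient MRTU transfection, 24 h treatment. mRNA reporter signal by RT-PCR plus capillary electrophoresis, fluorescence detection; fitted for increase over DMSO negative control.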
# [13] = biological target: human Retinoic Acid Receptor gamma (RARg), RARG (gene 5916) (UniProt P13631); experiment: ATG_RARg_TRANS: Attagene TRANS-FACTORIAL HepG2 Assay for human Retinoic Acid Receptor gamma (RARg) (AID 2283009; active = hit-call score of the fitted dose curve at least 0.9, where 1 is the maximum)
# Chain of human Retinoic Acid Receptor gamma (RARg), RARG (gene 5916) (P13631 whole entry, looked up, the tested form may be a part): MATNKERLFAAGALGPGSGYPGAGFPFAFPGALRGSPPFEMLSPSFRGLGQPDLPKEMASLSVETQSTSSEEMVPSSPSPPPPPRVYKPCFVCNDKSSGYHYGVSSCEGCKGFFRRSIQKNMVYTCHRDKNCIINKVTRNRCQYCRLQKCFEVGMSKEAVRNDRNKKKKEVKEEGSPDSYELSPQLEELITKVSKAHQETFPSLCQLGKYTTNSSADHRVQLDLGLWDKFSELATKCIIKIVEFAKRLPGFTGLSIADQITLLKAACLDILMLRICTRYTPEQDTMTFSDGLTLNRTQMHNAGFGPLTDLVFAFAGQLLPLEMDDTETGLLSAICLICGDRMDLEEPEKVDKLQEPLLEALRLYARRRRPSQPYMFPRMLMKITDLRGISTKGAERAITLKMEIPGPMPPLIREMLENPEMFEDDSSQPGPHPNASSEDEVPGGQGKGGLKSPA
# Method in brief: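 Readout: reporter transcript levels via RT-PCR, 6-FAM primer-extension labelling, HpaI digestion and capillary electrophoresis. Cells: HepG2 carrying transfected RARg-GAL4 chimera plus UAS reporter set. Dosing 24 h; DMSO negative control.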
# [14] = ATG_NF_kB_CIS: Attagene CIS-FACTORIAL HepG2 Assay for human Nuclear Factor Kappa B (NF-kB) (AID 2282991); details: HepG2 Attagene cis-factorial NF-kB reporter mRNA; actives raise or lower the signal
# Method in brief: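 Multiplexed cis-reporter assay in transiently transfected HepG2. 24 h treatment; RNA isolated, RT-PCR, labelled fragments resolved by CE. DMSO baseline.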
smiles,measurement,setting,value
CCOc1ccc(NC(=O)CC(C)=O)cc1,outcome,[1],inactive
same,outcome,[2],inactive
same,outcome,[3],inactive
same,outcome,[4],inactive
same,outcome,[5],inactive
same,outcome,[6],inactive
same,outcome,[7],inactive
same,outcome,[8],inactive
NC1CCCCC1N (stereo not given),outcome,[1],inactive
same,outcome,[2],inactive
same,outcome,[3],inactive
same,outcome,[4],inactive
same,outcome,[9],inactive
same,outcome,[10],inactive
same,outcome,[11],inactive
same,outcome,[7],inactive
CCc1cc(C(C)(C)C)c(O)c(C(C)(C)C)c1,AC50,[1],54 µM (active)
same,outcome,[2],inactive
same,AC50,[3],52.6 µM (active)
same,outcome,[4],inactive
same,outcome,[9],inactive
same,outcome,[6],inactive
same,outcome,[11],inactive
same,AC50,[12],61 µM (active)
same,AC50,[7],26.8 µM (active)
Cc1ccc2c(c1)C(=O)OC2=O,outcome,[1],inactive
same,outcome,[2],inactive
same,outcome,[3],inactive
same,outcome,[4],inactive
same,outcome,[9],inactive
same,outcome,[10],inactive
same,outcome,[11],inactive
same,outcome,[12],inactive
same,outcome,[7],inactive
same,outcome,[8],inactive
OC[C@H]1O[C@@H](Oc2ccc(O)cc2)[C@H](O)[C@@H](O)[C@@H]1O,outcome,[1],inactive
same,outcome,[2],inactive
same,outcome,[3],inactive
same,outcome,[4],inactive
same,outcome,[9],inactive
same,outcome,[10],inactive
same,outcome,[7],inactive
CCCCCCCC/C=C\CCCCCCCC(=O)OCC,outcome,[1],inactive
same,outcome,[2],inactive
same,outcome,[3],inactive
same,outcome,[4],inactive
same,AC50,[5],45.1 µM (active)
same,outcome,[10],inactive
same,outcome,[6],inactive
same,AC50,[12],50.5 µM (active)
same,outcome,[7],inactive
same,outcome,[8],inactive
CCCCCCCCN1CCCC1=O,outcome,[1],inactive
same,outcome,[2],inactive
same,AC50,[3],66.8 µM (active)
same,outcome,[4],inactive
same,AC50,[9],72.6 µM (active)
same,outcome,[12],inactive
same,AC50,[7],7.53 µM (active)
same,outcome,[13],inactive
CCCCCCC(=O)c1ccccc1,outcome,[1],inactive
same,outcome,[2],inactive
same,AC50,[3],121 µM (active)
same,outcome,[4],inactive
same,outcome,[5],inactive
same,outcome,[10],inactive
same,AC50,[12],42.8 µM (active)
same,AC50,[7],59.2 µM (active)
CCCCC1(COC(=O)CCC(=O)O)C(=O)N(c2ccccc2)N(c2ccccc2)C1=O,outcome,[1],inactive
same,outcome,[2],inactive
same,outcome,[3],inactive
same,outcome,[4],inactive
same,outcome,[9],inactive
same,outcome,[12],inactive
same,AC50,[7],28 µM (active)
CCCCCCOCCOCCO,outcome,[1],inactive
same,outcome,[2],inactive
same,outcome,[3],inactive
same,outcome,[4],inactive
same,outcome,[10],inactive
same,outcome,[12],inactive
same,outcome,[7],inactive
same,outcome,[13],inactive
Nc1ccc2c(O)cc(S(=O)(=O)O)cc2c1,outcome,[1],inactive
same,outcome,[2],inactive
same,outcome,[3],inactive
same,outcome,[4],inactive
same,outcome,[9],inactive
same,outcome,[12],inactive
same,outcome,[7],inactive
same,outcome,[13],inactive
same,outcome,[8],inactive
C=C(C)CNCC,outcome,[2],inactive
same,outcome,[14],inactive
same,outcome,[3],inactive
same,outcome,[4],inactive
same,outcome,[9],inactive
same,outcome,[5],inactive
same,outcome,[10],inactive
same,AC50,[7],54.6 µM (active)
same,outcome,[13],inactive
CCCCSCCCC,outcome,[2],inactive
same,outcome,[14],inactive
same,outcome,[3],inactive
same,outcome,[4],inactive
same,outcome,[9],inactive
same,outcome,[10],inactive
same,outcome,[12],inactive
same,outcome,[7],inactive
CCN(CCN)c1cccc(C)c1,outcome,[2],inactive
same,outcome,[3],inactive
same,outcome,[4],inactive
same,outcome,[9],inactive
same,outcome,[5],inactive
same,outcome,[6],inactive
same,outcome,[12],inactive
same,outcome,[13],inactive
Nc1ccc2cc(S(=O)(=O)O)cc(O)c2c1N=Nc1ccccc1C(F)(F)F,outcome,[2],inactive
same,outcome,[3],inactive
same,outcome,[4],inactive
same,outcome,[5],inactive
same,outcome,[10],inactive
same,outcome,[6],inactive
same,outcome,[11],inactive
same,outcome,[12],inactive
same,outcome,[7],inactive
same,outcome,[8],inactive
CN(C)c1cccc(O)c1,outcome,[2],inactive
same,outcome,[14],inactive
same,outcome,[3],inactive
same,outcome,[4],inactive
same,outcome,[5],inactive
same,outcome,[10],inactive
same,outcome,[12],inactive
same,AC50,[7],5.57 µM (active)
same,outcome,[8],inactive
CCCCCc1ccco1,outcome,[2],inactive
same,AC50,[14],54.2 µM (active)
same,AC50,[3],31.9 µM (active)
same,outcome,[4],inactive
same,outcome,[9],inactive
same,outcome,[10],inactive
same,AC50,[12],4.11 µM (active)
same,AC50,[7],2.75 µM (active)
CC(C)CCCCCCCCCCCCCCC(=O)O,outcome,[2],inactive
same,outcome,[14],inactive
same,outcome,[3],inactive
same,outcome,[4],inactive
same,outcome,[9],inactive
same,outcome,[5],inactive
same,outcome,[10],inactive
same,outcome,[11],inactive
same,AC50,[12],30.2 µM (active)
same,outcome,[7],inactive
same,outcome,[8],inactive
